Results published in PubChem BioAssay (NCATS).
“And” between values parts separate entries of the source, which are not always exact repeats. Equal entries are not always repeated. A number with no mark means an inactive call. Results filed as inconclusive are left out. A call without a number means that no potency is given here. The source made the active and inactive calls. Calls follow the shape of the dose curve; as a rule, active = well fitted curve in the direction sought with a large enough effect; inconclusive = small, poorly fitted or top-dose-only effect, or another doubt; inactive = no such curve, though single readings can be large; an effect the other way counts as inactive or inconclusive.

Tests used:
[1] = tested on: Zika virus NS2B-NS3 protease (linked construct); assay: Primary screen NINDS Rhodamine qHTS for Zika virus inhibitors (AID 1347160); also: nearly all actives have a fitted effect of over 55% in size
Summary of the method: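 Rhodamine110-peptide cleavage (1.5 µM substrate) by 25 nM linked NS2B-NS3 enzyme at pH 8.0 (Tris, Tween 20), after 15 min RT preincubation with compounds; 15-min fluorescence change normalized to controls and Hill-fitted.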

[2] = molecular target: Calcium and integrin-binding protein 1 (Homo sapiens) (UniProt Q99828); assay: Primary qHTS for Identification of Calcium Integrin Binding Protein 1 (CIB1) Competitor (AID 1508620);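 also: GST tagged CIB1 binding a fluorescein labelled alphaIIb integrin peptide tracer; top concentration of the series differs between compounds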
Calcium and integrin-binding protein 1 (Homo sapiens), sequence (Q99828 whole entry, looked up): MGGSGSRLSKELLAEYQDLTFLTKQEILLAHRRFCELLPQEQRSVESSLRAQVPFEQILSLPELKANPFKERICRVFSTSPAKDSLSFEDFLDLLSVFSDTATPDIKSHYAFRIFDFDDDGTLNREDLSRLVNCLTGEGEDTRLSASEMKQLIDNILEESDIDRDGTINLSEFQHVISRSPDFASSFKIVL
Summary of the method: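 Fluorescence polarization competition: CIB1-GST (1 uM final) preincubated with compound 15 min at room temperature, then FITC-labeled alphaIIb peptide (100 nM final) added for another 15 min. Polarization read at Ex 480/Em 540.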

[3] = Primary qHTS for inhibitors of nuclear receptor binding SET domain protein 2 (NSD2) in an isogenic RCH-ACV NSD2 p.E1099K mutant (9B) (AID 1645876); also: potency is read from the fitted curve at half-maximal effect; nearly all actives have a fitted effect of over 70% in size
[4] = Primary qHTS for inhibitors of nuclear receptor binding SET domain protein 2 (NSD2) in an RCH-ACV wild type WT cells (2C) (AID 1645877); also: potency is read from the fitted curve at half-maximal effect; nearly all actives have a fitted effect of over 70% in size
[5] = molecular target: Glutathione peroxidase 1 (Homo sapiens) (UniProt P07203); assay: Primary qHTS Assay for Inhibitors of Recombinant Selenoprotein Glutathione Peroxidase 1 (GPX1) (AID 1845191); also: nearly all actives have a fitted effect of over 65% in size; also: potency is read from the fitted curve at half-maximal effect
Glutathione peroxidase 1 (Homo sapiens), sequence (P07203 whole entry, looked up): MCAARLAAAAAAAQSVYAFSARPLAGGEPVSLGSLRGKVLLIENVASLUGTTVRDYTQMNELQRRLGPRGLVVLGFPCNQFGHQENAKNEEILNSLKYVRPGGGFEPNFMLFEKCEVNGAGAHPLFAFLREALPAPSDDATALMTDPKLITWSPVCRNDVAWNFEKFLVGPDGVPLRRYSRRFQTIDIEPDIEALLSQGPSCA
Summary of the method: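 GPX1 10 nM, GR 100 nM, GSH 1 mM, NADPH 0.5 mM, CHP 0.5 mM (final). 30-min cpd preincubation, RT. Ex340/Em450 read t=0, t=15 min.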

[6] = molecular target: Phospholipid hydroperoxide glutathione peroxidase GPX4 (Homo sapiens) (UniProt P36969); assay: Primary qHTS Assay for Inhibitors of Recombinant Selenoprotein Glutathione Peroxidase 4 (GPX4) (AID 1845192); settings: outcome: dose series up to 50 µM unless noted; also: nearly all actives have a fitted effect of over 65% in size
Phospholipid hydroperoxide glutathione peroxidase GPX4 (Homo sapiens), sequence (P36969 whole entry, looked up): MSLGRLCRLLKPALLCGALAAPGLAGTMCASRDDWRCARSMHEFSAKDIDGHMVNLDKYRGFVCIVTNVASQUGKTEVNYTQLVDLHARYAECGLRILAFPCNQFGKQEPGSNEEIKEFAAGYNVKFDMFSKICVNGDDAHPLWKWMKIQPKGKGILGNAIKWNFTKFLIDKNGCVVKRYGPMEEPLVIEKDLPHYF
Summary of the method: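 qHTS, GR-coupled: GPX4 200 nM + cpd 30 min RT → GSH 1 mM, NADPH 0.5 mM, GR 100 nM → CHP 0.5 mM start; fluor 340/450 at t0 and t15 min; no-enzyme wells as control.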

[7] = molecular target: Luciferin 4-monooxygenase (Photinus pyralis) (UniProt P08659); assay: Primary firefly luciferase (FLuc) qHTS assay for identification of artifact compounds. (AID 1845220); also: nearly all actives have a fitted effect of over 60% in size
Summary of the method: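 Reaction readout was CCD-imaged luminescence, taken 5 min after adding 10 nM purified firefly enzyme to compound-treated wells holding 10 uM luciferin and ATP in pH 7.6 buffer.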

[8] = Primary redox qHTS assay for identification of artifact compounds. (AID 1845223); also: potency is read from the fitted curve at half-maximal effect
Summary of the method: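 Redox-cycling detection via DTT (250 uM final) oxidation coupled to Amplex Red (25 uM)/HRP (250 mU/mL) in HBSS. 15 min preincubation plus 30 min after DTT, room temperature. Ex/Em 525/598 nm; 4-parameter Hill fit against DMSO and 10 uM DA3003.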

C33A = assay: Primary qHTS to identify gynecologic anti-cancer compounds using libraries of approved drugs and bioactive compounds (AID 1345084); settings: Gynecologic cancer cell panel viability, ATPlite luminescence, 48 h; series mostly up to 57.5 µM; also: nearly all actives have a fitted effect of over 55% in size; also: potency is read from the fitted curve at half-maximal effect
Summary of the method: (§1)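 ATP-based viability (ATPlite), 1,000 cells/well, 16 h pre-incubation, 48 h compound at 37 C, 5% CO2, 15 min RT before read.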

Es-2 = assay: as above; settings: Gynecologic cancer cell panel viability, ATPlite luminescence, 48 h; series mostly up to 57.5 µM
Summary of the method: as §1

JEG-3 = assay: as above; settings: Gynecologic cancer cell panel viability, ATPlite luminescence, 48 h; series mostly up to 57.5 µM
Summary of the method: as §1

[9] = tested on: Nanoluciferase (engineered Oplophorus gracilirostris luciferase); assay: Primary Nanoluciferase (NLuc) qHTS assay for identification of artifact compounds. (AID 1845222);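 also: NLuc secreted into diluted conditioned medium of S16 cells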
Summary of the method: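 Concentration-response data were obtained by luminescence after 5 min with Nano-Glo substrate at 1:100. The enzyme was diluted S16 NLuc-expressing cell medium, preincubated with compound for 15 min at RT. Curves were fitted with a 4-parameter Hill model.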

HeLa = assay: Primary qHTS to identify gynecologic anti-cancer compounds using libraries of approved drugs and bioactive compounds (AID 1345084); settings: Gynecologic cancer cell panel viability, ATPlite luminescence, 48 h; series mostly up to 57.5 µM; also: nearly all actives have a fitted effect of over 55% in size; also: potency is read from the fitted curve at half-maximal effect
Summary of the method: as §1

OV90 = assay: as above; settings: Gynecologic cancer cell panel viability, ATPlite luminescence, 48 h; series mostly up to 57.5 µM
Summary of the method: as §1

Tov-21-G = assay: as above; settings: Gynecologic cancer cell panel viability, ATPlite luminescence, 48 h; series mostly up to 57.5 µM
Summary of the method: as §1

[10] = Primary fluorescence-based thiol-reactive (MSTI) qHTS assay for identification of artifact compounds. (AID 1845221); also: nearly all actives have a fitted effect of over 65% in size; also: potency is read from the fitted curve at half-maximal effect
Summary of the method: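 A multi-concentration qHTS design tested compounds against 4 uM MSTI, pH 7.4 phosphate-buffered saline. Plates were protected from light for 1 h at room temperature before imaging fluorescence.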

Hek293T = assay: Primary qHTS to identify gynecologic anti-cancer compounds using libraries of approved drugs and bioactive compounds (AID 1345084); settings: Gynecologic cancer cell panel viability, ATPlite luminescence, 48 h, control line for the selectivity index; series mostly up to 57.5 µM; also: nearly all actives have a fitted effect of over 55% in size; also: potency is read from the fitted curve at half-maximal effect
Summary of the method: as §1

PA-1 = assay: as above; settings: Gynecologic cancer cell panel viability, ATPlite luminescence, 48 h; series mostly up to 57.5 µM
Summary of the method: as §1

Tov112D = assay: as above; settings: Gynecologic cancer cell panel viability, ATPlite luminescence, 48 h; series mostly up to 57.5 µM
Summary of the method: as §1

CASKI = assay: as above; settings: Gynecologic cancer cell panel viability, ATPlite luminescence, 48 h; series mostly up to 57.5 µM
Summary of the method: as §1

SMILES: COc1cc(N2CCN(C(C)=O)CC2)ccc1Nc1ncc(Cl)c(Nc2ccc(N3CCN(C(C)=O)CC3)cc2OC)n1
- Potency [1]: inactive
- outcome [2]: inactive
- Potency [3]: 8.17 µM (active) and 16.6 µM (active)
- Potency [4]: 6.49 µM (active) and 13.2 µM (active)
- Potency [5]: inactive
- Potency [6]: inactive
- Potency [7]: inactive
- Potency [8]: inactive
- Potency (C33A): inactive
- Potency (Es-2): inactive
- Potency (JEG-3): inactive

SMILES: CC1CCCC(SCC(O)C(=O)O)CC(=O)c2c(O)cc(O)cc2CC(=O)O1 (configuration not stated)
- Potency [1]: inactive
- outcome [2]: inactive
- Potency [3]: 6.32 µM (active)
- Potency [4]: 3.55 µM (active)
- Potency [5]: inactive
- Potency [6]: inactive
- Potency [7]: inactive
- Potency [9]: inactive
- Potency [8]: inactive
- Potency (HeLa): inactive
- Potency (JEG-3): inactive
- Potency (OV90): inactive
- Potency (Tov-21-G): inactive

SMILES: COc1ccccc1NC(=O)Nc1ccc2ccccc2c1
- Potency [1]: inactive
- outcome [2]: inactive
- Potency [3]: 25.8 µM (active)
- Potency [4]: 2.9 µM (active)
- Potency [5]: inactive
- Potency [6]: inactive
- Potency [10]: inactive
- Potency [8]: inactive
- Potency (C33A): inactive
- Potency (Es-2): inactive
- Potency (HeLa): inactive
- Potency (Hek293T): inactive
- Potency (JEG-3): inactive
- Potency (PA-1): inactive
- Potency (Tov112D): inactive

SMILES: C=C1[C@@H](C2=CC(=O)OC2)CC[C@@]2(O)[C@@H]1CC1[C@H]2CC[C@@H]2C[C@@H](O[C@H]3O[C@@H](C)[C@@H](O[C@@H]4O[C@H](CO[C@@H]5O[C@H](CO)[C@@H](O)[C@H](O)[C@H]5O)[C@@H](O)[C@H](O)[C@H]4O)[C@H](OC)[C@H]3O)CC[C@]12C (some centres not stated)
- Potency [1]: inactive
- outcome [2]: inactive
- Potency [3]: 1.94 µM (active)
- Potency [5]: inactive
- Potency [6]: inactive
- activity change, negative = inhibition [7]: 0.528% [at 11.6 µM]
- activity, negative = inhibition [9]: -0.15% [at 11.6 µM]
- Potency (C33A): 3.55 µM (active)
- activity change, negative = cytotoxicity (CASKI): -6.72% [at 11.6 µM]
- activity change, negative = cytotoxicity (OV90): -0.0855% [at 11.6 µM]
- Potency (Tov-21-G): 3.16 µM (active)
- Potency (Tov112D): 2.24 µM (active)

SMILES: OCC(CO)(CO)NCC(O)Cn1c2ccc(Cl)cc2c2cc(Cl)ccc21 (configuration not stated)
- Potency [1]: inactive
- outcome [2]: inactive
- Potency [3]: 20.5 µM (active)
- Potency [4]: 20.5 µM (active)
- Potency [5]: inactive
- Potency [6]: inactive
- Potency [7]: inactive
- Potency [10]: inactive
- Potency [9]: inactive
- Potency (C33A): inactive
- Potency (CASKI): inactive
- Potency (Es-2): inactive
- Potency (HeLa): inactive
- Potency (Hek293T): inactive
- Potency (JEG-3): inactive
- Potency (OV90): inactive
- Potency (PA-1): inactive
- Potency (Tov-21-G): inactive
- Potency (Tov112D): inactive

SMILES: COCCOCCOc1ccc(C2=N[C@@](C)(C(=O)O)CS2)c(O)c1
- outcome [2]: inactive
- Potency [4]: 10.3 µM (active)
- Potency [5]: inactive
- Potency [10]: 0.377 µM (active)
- Potency (C33A): inactive
- Potency (CASKI): inactive
- Potency (Es-2): inactive
- Potency (HeLa): inactive
- Potency (Hek293T): inactive
- Potency (JEG-3): inactive
- Potency (Tov-21-G): inactive

SMILES: Cc1nc2ccc(C(=O)N3CCC4(CC3)CC(=O)c3c(cnn3C(C)C)C4)cc2[nH]1
- outcome [2]: inactive
- Potency [5]: inactive
- Potency [6]: inactive

SMILES: C=C1[C@@H](C)[C@H]2[C@H](Cc3c[nH]c4ccccc34)NC(=O)[C@]23C(=O)/C=C/C(=O)[C@H](O)/C(C)=C\[C@@H](C)C/C=C/[C@H]3[C@@H]1O
- Potency [1]: inactive
- outcome [2]: inactive
- Potency [3]: 3.99 µM (active)
- Potency [4]: 0.796 µM (active)
- Potency [5]: inactive
- Potency [6]: inactive
- Potency [7]: inactive
- Potency [10]: inactive
- Potency [9]: inactive
- Potency [8]: inactive
- Potency (C33A): inactive
- Potency (CASKI): inactive
- Potency (Es-2): inactive
- Potency (Hek293T): inactive
- Potency (JEG-3): inactive
- Potency (OV90): inactive
- Potency (PA-1): inactive
- Potency (Tov112D): inactive

SMILES: CC(C)(C)c1ccc(CNC(=S)NCc2ccc(NS(C)(=O)=O)c(F)c2)cc1
- Potency [1]: inactive
- outcome [2]: inactive
- Potency [3]: 20.5 µM (active)
- Potency [4]: 12.9 µM (active)
- Potency [5]: 14.3 µM (active)
- Potency [6]: inactive
- Potency [7]: inactive
- Potency [10]: inactive
- Potency [9]: inactive
- Potency (C33A): inactive
- Potency (CASKI): inactive
- Potency (Es-2): inactive
- Potency (HeLa): inactive
- Potency (Hek293T): inactive
- Potency (OV90): inactive
- Potency (PA-1): inactive
- Potency (Tov-21-G): inactive
- Potency (Tov112D): inactive

SMILES: CC1CCC2C(C)(C)C(O)CCC2(C)C12Cc1c(O)cc3c(c1O2)CN(C(CCCN=C(N)N)C(=O)O)C3=O (configuration not stated)
- Potency [1]: inactive
- outcome [2]: inactive
- Potency [4]: 8.93 µM (active)
- Potency [5]: inactive
- Potency [6]: inactive
- Potency [7]: inactive
- Potency [10]: inactive
- Potency [9]: inactive
- Potency [8]: inactive
- Potency (C33A): inactive
- Potency (CASKI): inactive
- Potency (Es-2): inactive
- Potency (HeLa): inactive
- Potency (JEG-3): inactive
- Potency (OV90): inactive
- Potency (Tov-21-G): inactive

SMILES: CCOC(=O)c1cccc(CNc2ccc(N(C)C(=O)Nc3ccccc3)cc2)c1
- Potency [1]: inactive
- outcome [2]: inactive
- Potency [3]: 14.5 µM (active)
- Potency [4]: 14.5 µM (active)
- Potency [5]: inactive
- Potency [6]: inactive
- Potency [7]: inactive
- Potency [9]: inactive
- Potency [8]: 23.8 µM (active)
- Potency (HeLa): inactive
- Potency (JEG-3): inactive
- Potency (Tov-21-G): inactive
- Potency (Tov112D): inactive

SMILES: COc1cccc(CNC(=O)Nc2nc(-c3ccncc3)cs2)c1
- Potency [1]: inactive
- outcome [2]: inactive
- Potency [3]: 7.28 µM (active)
- Potency [4]: 1.63 µM (active)
- Potency [5]: inactive
- Potency [6]: inactive
- Potency [7]: inactive
- Potency [10]: inactive
- Potency [9]: inactive
- Potency (C33A): inactive
- Potency (CASKI): inactive
- Potency (Es-2): inactive
- Potency (Hek293T): inactive
- Potency (JEG-3): inactive
- Potency (OV90): inactive
- Potency (PA-1): inactive
- Potency (Tov-21-G): inactive
- Potency (Tov112D): inactive

SMILES: COc1ccc(CNC(=O)Nc2ncc([N+](=O)[O-])s2)cc1
- Potency [1]: inactive
- outcome [2]: inactive
- Potency [3]: 18.6 µM (active)
- Potency [4]: 18.6 µM (active)
- Potency [5]: inactive
- Potency [10]: 2.67 µM (active)
- Potency [9]: inactive
- Potency (CASKI): inactive
- Potency (JEG-3): inactive
- Potency (Tov-21-G): inactive
- Potency (Tov112D): inactive

SMILES: O=C1c2c(O[C@@H]3O[C@H](CO)[C@@H](O)[C@H](O)[C@H]3O)cc(O)cc2OC1(O)Cc1ccc(O)cc1 (some centres not stated)
- outcome [2]: inactive
- Potency [3]: 7.96 µM (active)
- Potency [4]: 4.47 µM (active)
- Potency [5]: inactive
- Potency [6]: inactive
- Potency [7]: inactive
- Potency [9]: inactive
- Potency [8]: inactive
- Potency (Es-2): inactive
- Potency (HeLa): inactive
- Potency (JEG-3): inactive
- Potency (OV90): inactive
- Potency (PA-1): inactive
- Potency (Tov-21-G): inactive
